# Measured values: ChEMBL document CHEMBL1201862, “PubChem BioAssay data set” (2004)
# These assays gave more results; the selection is not random.
# Target: Huntingtin (Homo sapiens) (UniProt P42858)
# Experiment: qHTS Assay Multiplex Screening to Identify Dual Action Probes in a Cell Model of Huntington: Cytoprotection (Protease release). [Related pubchem assays: 1482, 1471, 1688 ]; call rule not given here
# Assay type: functional
# Sequence of Huntingtin (Homo sapiens) (P42858 whole entry): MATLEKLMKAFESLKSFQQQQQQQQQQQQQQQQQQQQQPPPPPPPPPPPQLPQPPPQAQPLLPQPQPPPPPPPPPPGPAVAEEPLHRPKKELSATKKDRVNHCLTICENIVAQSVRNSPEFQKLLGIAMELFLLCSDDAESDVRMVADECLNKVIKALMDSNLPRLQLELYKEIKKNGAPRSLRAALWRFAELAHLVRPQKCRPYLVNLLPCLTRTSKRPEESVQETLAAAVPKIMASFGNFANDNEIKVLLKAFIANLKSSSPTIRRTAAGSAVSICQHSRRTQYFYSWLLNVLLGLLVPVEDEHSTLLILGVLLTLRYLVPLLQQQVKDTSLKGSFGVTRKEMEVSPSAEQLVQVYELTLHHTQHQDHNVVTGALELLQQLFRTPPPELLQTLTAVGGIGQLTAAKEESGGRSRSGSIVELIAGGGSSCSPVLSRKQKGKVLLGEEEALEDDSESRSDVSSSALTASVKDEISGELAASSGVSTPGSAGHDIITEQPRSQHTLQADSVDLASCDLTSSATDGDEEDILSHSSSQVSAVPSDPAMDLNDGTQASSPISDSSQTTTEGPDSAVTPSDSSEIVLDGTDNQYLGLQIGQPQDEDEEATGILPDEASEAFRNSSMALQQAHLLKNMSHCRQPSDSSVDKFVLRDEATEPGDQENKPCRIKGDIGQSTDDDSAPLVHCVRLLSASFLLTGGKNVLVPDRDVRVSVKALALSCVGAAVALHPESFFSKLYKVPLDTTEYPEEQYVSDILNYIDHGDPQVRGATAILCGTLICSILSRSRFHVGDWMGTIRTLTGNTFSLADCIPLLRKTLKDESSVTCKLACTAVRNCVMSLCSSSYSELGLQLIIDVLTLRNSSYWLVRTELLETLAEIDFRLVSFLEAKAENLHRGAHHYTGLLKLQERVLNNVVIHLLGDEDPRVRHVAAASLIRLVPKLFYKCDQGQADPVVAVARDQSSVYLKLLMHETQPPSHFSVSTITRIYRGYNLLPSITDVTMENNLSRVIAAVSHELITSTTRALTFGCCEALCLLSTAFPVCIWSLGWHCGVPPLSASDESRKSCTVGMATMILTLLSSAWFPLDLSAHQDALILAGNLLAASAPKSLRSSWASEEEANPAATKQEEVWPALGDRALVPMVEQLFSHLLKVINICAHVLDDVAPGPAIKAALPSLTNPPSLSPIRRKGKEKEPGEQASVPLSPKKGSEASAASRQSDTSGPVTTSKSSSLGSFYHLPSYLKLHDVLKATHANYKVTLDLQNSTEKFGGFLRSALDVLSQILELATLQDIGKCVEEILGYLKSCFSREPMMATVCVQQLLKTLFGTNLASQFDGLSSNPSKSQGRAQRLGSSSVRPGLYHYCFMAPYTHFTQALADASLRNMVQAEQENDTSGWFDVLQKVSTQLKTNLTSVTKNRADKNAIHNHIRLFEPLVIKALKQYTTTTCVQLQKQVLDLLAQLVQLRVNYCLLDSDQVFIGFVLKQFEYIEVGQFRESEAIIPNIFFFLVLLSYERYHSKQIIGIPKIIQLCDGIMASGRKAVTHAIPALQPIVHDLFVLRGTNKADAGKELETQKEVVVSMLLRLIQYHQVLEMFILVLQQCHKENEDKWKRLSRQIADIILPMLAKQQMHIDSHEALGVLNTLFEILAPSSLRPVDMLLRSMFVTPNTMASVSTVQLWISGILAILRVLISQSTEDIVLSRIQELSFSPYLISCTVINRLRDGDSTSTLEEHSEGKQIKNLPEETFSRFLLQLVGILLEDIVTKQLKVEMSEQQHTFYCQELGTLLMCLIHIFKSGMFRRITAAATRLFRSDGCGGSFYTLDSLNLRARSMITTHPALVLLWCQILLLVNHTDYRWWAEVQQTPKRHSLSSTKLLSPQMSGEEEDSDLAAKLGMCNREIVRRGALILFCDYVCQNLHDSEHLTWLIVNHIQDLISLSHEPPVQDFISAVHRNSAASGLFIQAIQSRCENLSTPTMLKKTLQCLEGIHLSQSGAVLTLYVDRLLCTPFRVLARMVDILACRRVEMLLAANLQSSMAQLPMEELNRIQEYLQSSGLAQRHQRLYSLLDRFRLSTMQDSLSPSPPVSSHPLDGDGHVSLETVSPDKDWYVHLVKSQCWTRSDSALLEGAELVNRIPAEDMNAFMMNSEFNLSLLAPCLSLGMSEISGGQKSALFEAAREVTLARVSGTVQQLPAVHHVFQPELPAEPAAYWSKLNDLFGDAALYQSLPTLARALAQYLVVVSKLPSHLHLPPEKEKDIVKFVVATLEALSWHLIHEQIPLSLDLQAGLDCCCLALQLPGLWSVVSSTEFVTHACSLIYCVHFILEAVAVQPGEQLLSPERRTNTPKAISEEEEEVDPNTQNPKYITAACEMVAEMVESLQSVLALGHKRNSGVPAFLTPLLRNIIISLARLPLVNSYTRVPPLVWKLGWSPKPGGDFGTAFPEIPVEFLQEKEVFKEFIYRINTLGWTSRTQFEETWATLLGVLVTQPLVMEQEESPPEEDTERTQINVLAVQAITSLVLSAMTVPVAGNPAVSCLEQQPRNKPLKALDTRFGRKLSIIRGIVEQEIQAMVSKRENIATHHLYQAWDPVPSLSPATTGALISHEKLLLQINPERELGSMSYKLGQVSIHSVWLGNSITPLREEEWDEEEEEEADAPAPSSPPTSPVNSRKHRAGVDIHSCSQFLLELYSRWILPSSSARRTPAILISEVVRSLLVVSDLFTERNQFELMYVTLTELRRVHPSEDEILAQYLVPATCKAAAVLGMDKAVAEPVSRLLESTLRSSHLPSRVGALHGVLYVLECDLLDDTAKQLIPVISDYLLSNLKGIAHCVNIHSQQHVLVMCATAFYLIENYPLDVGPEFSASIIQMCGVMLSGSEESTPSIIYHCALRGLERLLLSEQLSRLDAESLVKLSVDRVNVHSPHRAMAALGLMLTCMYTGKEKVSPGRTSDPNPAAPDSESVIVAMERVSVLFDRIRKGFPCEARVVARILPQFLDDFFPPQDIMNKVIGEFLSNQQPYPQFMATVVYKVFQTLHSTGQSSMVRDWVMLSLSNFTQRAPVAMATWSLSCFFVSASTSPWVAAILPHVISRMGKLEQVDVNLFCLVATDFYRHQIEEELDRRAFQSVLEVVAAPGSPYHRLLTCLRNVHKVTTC
structure (smiles),measurement,value
COC[C@@H]([C@H](O)[C@H](O)C(=O)NCC[C@H](C)c1nc(/C=C/C[C@@H]2O[C@]3(C[C@@H](O)[C@@H]2C)O[C@H]([C@H](C[C@H](O)[C@H](C)[C@H](O)[C@H](C)/C=C(C)/C(C)=C/C=C/C(C)=C\C#N)OC)[C@H](OP(=O)(O)O)C3(C)C)co1)N(C)C,Potency,1120 nM (active)
